Screens deposited in PubChem by National Center for Advancing Translational Sciences (NCATS).
PNC inhibitor = perinucleolar compartment assembly inhibition; PC3M PTB-GFP, PNC prevalence imaging, 16 h; active compounds read low; activity change (PNC), negative = inhibition, % at 10 µM; 3.1% of 140,000 active; AID 2417;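 active = readout at or below -70, meaning at least 70% loss of cells showing the perinucleolar compartment, a nuclear body marking cancer cells; inconclusive = readout between -30 and a set limit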;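 also: plate controls were DMSO wells for no effect and camptothecin positive control wells for full effect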
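PC3M cells stably expressing PTB-GFP, 750–1000 cells/well, treated 16 h at 37 °C with compound (23 nl of library stock), in duplicate. After paraformaldehyde fixation and Hoechst stain, imaged at 20x; PNC prevalence scored by image analysis.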
HPGD block = HPGD (human) dehydrogenase inhibition; purified HPGD, NADH fluorescence kinetic, PGE2 substrate; Potency, µM, for inactives: at the top dose activity change, negative = inhibition, most hits filed as inhibitors; 4.3% of 150,000 active; also: potency is read from the fitted curve at half-maximal effect
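20 nM HPGD preincubated 15 min at room temperature with compound in 50 mM Tris-HCl pH 8, 0.01% Tween 20. Started with 1 mM NAD+ and 30 uM prostaglandin E2; NADH fluorescence (360/450 nm) read 5 times over 30-s intervals, last minus first.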
ALDH1A1 inh = blocks purified human ALDH1A1 activity. P00352. 7.3% of 220,000 active. Potency, µM (titrated, usually from 75.3 µM), for inactives: top-dose activity, negative = inhibition, hits mostly inhibitors. Purified ALDH1A1, NADH fluorescence, propionaldehyde substrate;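 also: potency is read from the fitted curve at half-maximal effect; plate controls were no enzyme wells and a reference inhibitor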
Target sequence (P00352 whole entry, looked up): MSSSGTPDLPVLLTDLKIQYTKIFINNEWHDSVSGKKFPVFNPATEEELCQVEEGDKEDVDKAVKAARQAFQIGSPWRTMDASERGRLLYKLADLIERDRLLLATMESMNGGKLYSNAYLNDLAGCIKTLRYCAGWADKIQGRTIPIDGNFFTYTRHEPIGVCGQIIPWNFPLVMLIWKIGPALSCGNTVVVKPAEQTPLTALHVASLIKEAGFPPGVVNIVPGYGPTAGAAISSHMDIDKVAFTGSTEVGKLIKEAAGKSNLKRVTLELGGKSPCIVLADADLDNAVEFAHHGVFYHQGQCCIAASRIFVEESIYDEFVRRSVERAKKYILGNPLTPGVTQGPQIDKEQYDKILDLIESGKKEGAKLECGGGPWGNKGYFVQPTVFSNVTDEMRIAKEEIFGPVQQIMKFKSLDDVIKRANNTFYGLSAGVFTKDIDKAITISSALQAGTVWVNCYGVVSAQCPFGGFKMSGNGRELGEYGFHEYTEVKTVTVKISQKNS
The depositor's hits bear a star; ? = inconclusive; nt = no result shown; [ ] = another dose, or the depositor's remark. An excerpt weighted towards active compounds, which were near 11% of everything screened. Unless noted, calls follow the shape of the dose curve; as a rule, active = well fitted inhibition curve with a large enough effect (not every such curve was filed as active); inconclusive = small, poorly fitted or top-dose-only effect, or another doubt; inactive = no such curve, though single readings can be large or run the other way. Unless noted, % is scaled to controls: 0 for no effect and ±100 for the full control effect.

SMILES	PNC inhibitor	HPGD block	ALDH1A1 inh
COC(=O)C(C)c1ccc(C(=O)c2cccs2)cc1 (stereo not given)	nt	14µM*	-2%
Cn1c(=O)c(Sc2ccccc2)c(O)c2ccccc21	nt	nt	25µM*
Nc1c(S(N)(=O)=O)cc(S(N)(=O)=O)cc1S(N)(=O)=O	nt	-5%	2%[13.5 µM]
COc1ccc(NC(=O)c2ccc(Br)o2)cc1	7	-19%	-2%
CN(C)CCNC(=O)NC1CCCCC1	8	-10%	-10%
O=C(COc1ccc(F)cc1Br)NCc1ccccn1	-13	-23%	3%
O=c1n(-c2ccccc2)c(=O)n2n1CC[C@H]1/C(=N\OC[C@@H](O)COCc3ccco3)[C@H]3O[C@@H]3[C@@H](O)[C@@H]12	nt	nt	-1%[13.5 µM]
COc1ccccc1/C=C(\NC(=O)c1ccc(OC)c(OC)c1)C(=O)Nc1cccc([N+](=O)[O-])c1	90	-18%	7%
CCCCCCCCCCC(=O)Nc1cccnc1	nt	nt	8%
COCCNC(=O)NC(=O)CN1CCN(C(c2ccccc2)c2ccccc2)CC1	nt	nt	-2%
CCN(CC)CCNC(C(=O)Nc1cccc(C(C)=O)c1)c1ccccc1 (stereo not given)	nt	nt	14µM*
BrC(/C=C\c1ccccc1)=N/Nc1nc(N2CCOCC2)nc(N2CCOCC2)n1	nt	nt	-6%
O=C(C1Cc2ccccc2CN1S(=O)(=O)c1ccc(F)cc1)N1CCCCC1 (stereo not given)	48	5%	7%
Cc1onc(-c2ccccc2)c1C(=O)Nc1nc2c(s1)CCCC2	36	-14%	?
CCOC(=O)C1(CCc2ccccc2)CCN(C(=O)C2CCOCC2)CC1	nt	nt	7%
NS(=O)(=O)c1ccc(NC(=O)Nc2ccc(C(F)(F)F)cc2)cc1	nt	nt	-4%
CCn1cc(C(=O)N2CCN(c3ccc([N+](=O)[O-])cc3)CC2)c(=O)c2ccc(C)nc21	nt	nt	25µM*
O=c1[nH]c(SCc2cccc(Cl)c2)nc2c1CCCC2	4	nt	-9%
O=C(NC1CCCC1)C(c1ccncc1)N(C(=O)c1csnn1)C1CCCC1 (stereo not given)	nt	nt	13µM*
COCC(C)OC(=O)c1c(N)n(-c2ccc(OC)c(OC)c2)c2nc3ccccc3nc12 (stereo not given)	nt	nt	-1%
Cc1cccc(NC(=O)c2ccc(N3CCCCC3)c([N+](=O)[O-])c2)n1	26	?	13µM*
CN(C)C(=O)c1ccc(NC(=O)c2cccnc2)cc1	1	32µM*	-1%
CCOC(=O)CSc1nnc([C@H](Cc2ccccc2)NC(=O)OC(C)(C)C)o1	1	-11%	-15%
CC(=O)Nc1ccc(S(=O)(=O)NC2=C(N3CCN(c4ccc(F)cc4)CC3)C(=O)c3ccccc3C2=O)cc1	1	-23%	7.1µM*
NC1=C(c2ccc(F)cc2)C(=O)CS1	?	6.3µM*	20µM*
SMILES	PNC inhibitor	HPGD block	ALDH1A1 inh
COC(=O)CCS(=O)(=O)c1nc(-c2ccccc2)cc(C(F)(F)F)n1	20	28µM*	3%
O=C(Nc1ccn(Cc2ccccc2F)n1)c1ccc(COc2ccc(Br)cc2)cc1	-108*	?	?
CC1=CC2C(CC1=O)C(C)=CCC2C(C)C (stereo not given)	nt	-5%	-11%
O=C(Nc1ccccc1)N(CCCN1CCOCC1)Cc1ccccc1F	-109*	-4%	3%
CC(C)COc1ccc(-c2cc(C(=O)NN)[nH]n2)cc1	6	-6%	10%
Cc1ccc(-n2nnnc2CN2CCCCC2)cc1	nt	nt	5%
O=C1N=C(N2CCCCC2)S/C1=C/C1=Cc2ccccc2OC1	nt	nt	28µM*
COc1cc(CCC(=O)Nc2ccc(C)c(S(=O)(=O)N(C)C)c2)cc(OC)c1OC	23	-10%	-4%
COC(=O)N1CCC2(CCCN(C(=O)Nc3cccc(F)c3)C2)CC1	nt	-4%	1%
COc1ccc(OC)c(S(=O)(=O)NC2CCN(Cc3ccccc3)CC2)c1	34	-8%	-5%
CCOc1ccccc1-n1c(SCC(N)=O)nnc1-c1cccnc1	-23	-13%	5%
O=S(=O)(c1ccccc1)N1CCC[C@@]2(CCN(c3cccc(-c4ccccc4)c3)C2)C1	nt	-11%	-5%
O=C(NCc1ccncc1)Nc1cccc([N+](=O)[O-])c1	nt	nt	7%
Cc1cc(C)c(COc2ccc(/C=N/n3c(C)n[nH]c3=S)cc2)c(C)c1	44	10µM*	?
CCCC(=O)N1CCN(c2ccc(NC(=S)NC(=O)CC)cc2)CC1	10	-9%	8%
CCOC(=O)c1ccc(NC(=O)CSc2nc3c(c(=O)n2-c2ccccc2OC)SCC3)cc1	?	-12%	-13%
Cc1oc2ccc(O)c(CN3CCOCC3)c2c1C(C)O (stereo not given)	?	-3%	7.1µM*
Cn1nnnc1SCC(=O)c1cccs1	-28	-7%	?
Cc1ccc(/C=c2\s/c(=C(/C#N)C(=O)N3CCCC3)n(Cc3ccco3)c2=O)s1	-90*	?	3.5µM*
COc1cc(C(=O)N2CCC(n3c(C)nc4cc(F)ccc43)CC2)cc(OC)c1OC	12	-12%	8%
CCN(C(=O)CSc1nc2nc(C)cc(C)n2n1)C1CCS(=O)(=O)C1 (stereo not given)	nt	nt	2%
Cc1ccsc1C1C2=C(CC(C)(C)CC2=O)Nc2ncnn21 (stereo not given)	5	?	11µM*
O=[N+]([O-])c1c(Nc2ccccc2O)ccc2nonc12	nt	nt	5%
COc1ccccc1S(=O)(=O)Nc1ccc(-c2nnc3n2CCCCC3)cc1	54	32µM*	?
CC(=O)OC1CC[C@]2(C)C(CC(OC(C)=O)[C@]3(C)C2CC[C@@]2(C)C(c4ccoc4)OC(=O)C4O[C@]432)C1(C)C (stereo not given in full)	nt	-6%	-5%
SMILES	PNC inhibitor	HPGD block	ALDH1A1 inh
CC(=O)Nc1ccc(Br)c(Cl)c1	nt	nt	2%
Cc1cc(=O)oc2c(N)c(O)ccc12	?	-12%	9%
Cc1ccc(S(=O)(=O)/N=C2/NC(=O)/C(=C/c3cccnc3)S2)cc1	-8	20µM*	3%
CCCn1nnnc1SCC(=O)N1CCN(C(=O)c2ccco2)CC1	14	-11%	?
O=C(Cn1cccc1C(=O)c1ccccc1)NCCC1=CCCCC1	nt	nt	1%
O=C(CCSc1ccc(Cl)cc1)Nc1cccnc1	nt	nt	-8%
Cc1c(NC(=O)c2ccc(N(Cc3ccccc3)S(C)(=O)=O)cc2)c(=O)n(-c2ccccc2)n1C	nt	nt	12%
O=C(O)c1cccc(N2C(=O)c3cccnc3C2=O)c1	-100*	-2%	0%
Cc1ccccc1C(=O)Nc1ccc2c(c1)OCO2	?	18µM*	-5%
CC(C)[C@@H](CC(=O)N[C@@H]1CCCC[C@H]1C(=O)N[C@H](CC(=O)N[C@@H](CCC(=O)O)CC(=O)O)Cc1c[nH]c2ccccc12)NC(=O)C[C@H](CO)NC(=O)[C@@H]1CNCC[C@H]1N	nt	-5%	?
COC(=O)N1CCC2(CC1)CCN(c1ncccn1)CC2	nt	-11%	4%
CCOc1ccc(Cc2nccc3cc(OCC)c(OCC)cc23)cc1OCC	nt	-15%	9%
